High-throughput results (PubChem)
Sampled rows, rich in hits. Any-hit rate of the full collection: about 3.3%.
ABHD5 PLIN5 PPI: blocks binding of human ABHD5 to perilipin-5. Split G. princeps luciferase complementation, luminescence, 4 h. inhibition, % at 4 µM. actives 0.78% (n = 360,000). Q00G26+Q8WTS1;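 active = inhibition above the mean inhibition across every tested compound plus 3 SD, cut at about 22% in these data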;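 note: 0% = DMSO only wells and the 100% control is not disclosed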
PRMT1 FP inh: inhibitors of human PRMT1. Q99873. inhibition, % at 2.79 µM. actives 1.3% (n = 370,000). recombinant PRMT1, activity-based probe fluorescence polarization;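 active = inhibition above about 21% made by adding two undisclosed values, limit read from the data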
TLR4-MyD88 BLA: inhibitors of human TLR4-MyD88 binding; inhibition, % at 8.4 µM; actives 0.18% (n = 200,000); O00206+Q99836; AID 861; HeLa CL3-4 TLR4/MyD88 BLA complementation, FRET ratio; in the data active = inhibition above about 25%;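 note: 0% = vehicle and 100% = reference inhibitor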
rCAG binder: molecules binding r(CAG) RNA repeats; inhibition, % at 3 µM; actives 1.3% (n = 370,000); r(CAG) RNA repeat, TO-PRO-1 dye displacement fluorescence;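 active = inhibition above the plate cutoff, the mean of all test compounds on that plate plus 3 SD, cut at about 35% in these data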;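 note: 0% = DMSO alone and 100% = 100 µM mitoxantrone as full dye displacement; higher means more dye released from RNA so lower well fluorescence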
TLR9-MyD88 inh: TLR9-MyD88 interaction inhibition; Q9NR96+Q99836; actives 0.21% (n = 340,000); inhibition, % at 4.98 µM; CHO BLA complementation TLR9-MyD88, CCF4 FRET ratio;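 active = inhibition above the mean over all tested compounds plus 3 SD, cut at about 21% in these data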;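 note: 0% = DMSO only wells and 100% = clavulanate BLA inhibitor control wells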
NOD2-RIPK2 inh: blocks binding of human NOD2 to RIPK2; O43353; CHO BLA complementation NOD2-RIPK2, CCF4 ratio; inhibition, % at 4.98 µM; actives 0.38% (n = 360,000); AID 624267; in the data active = inhibition above about 21%;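 note: 0% = vehicle only and 100% = reference blocker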
ABHD5-PLIN5 conf: confirmation of human ABHD5-PLIN5 interaction inhibitors. biochemical ABHD5-PLIN5 interaction, luminescence. actives 67% (n = 2,200). shares compounds with ABHD5 PLIN5 PPI. inhibition, % at 4 µM; in the data active = inhibition above about 23%;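 note: 0% = DMSO vehicle wells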
HNF4 counter: active in HNF4 split-luciferase counter-screen for ABHD5-PLIN5 inhibitors; HNF4 dimerization, luminescence, biochemical; inhibition, % at 4 µM; shares compounds with ABHD5 PLIN5 PPI; actives 77% (n = 2,200);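 active = mean inhibition across replicate wells exceeding the computed hit threshold, cut at about 13% in these data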;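 note: light from luciferase halves that rejoin when HNF4 fusion proteins dimerize; 0% = DMSO only wells and the 100% control is not given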
* = called active by the depositor; nt = no result given; ! = repeats disagree.

SMILES	ABHD5 PLIN5 PPI	PRMT1 FP inh	TLR4-MyD88 BLA	rCAG binder	TLR9-MyD88 inh	NOD2-RIPK2 inh	ABHD5-PLIN5 conf	HNF4 counter
CC(=O)NC(c1ccccc1)c1nc(-c2ccc(F)c(Cl)c2)cs1 (configuration not stated)	-2	2	nt	2	nt	-12	nt	nt
COc1cc(-c2noc(CCCC(=O)NC3CCCCC3)n2)cc(OC)c1OC	-8	-1	3	-7	7	-5	nt	nt
CCC(c1nc2ccccc2[nH]1)n1c(=O)c(-c2ccco2)nc2ccccc21 (configuration not stated)	37*	17	nt	26	nt	-14	59*	23*
C=CCOc1ccc(C=CC(=O)c2c(O)c(OC)c(OC)c(OC)c2OC)cc1	59*	2	nt	2	-6	-5	72*	56*
c1cc2c(cc1C1CCCCC1)c1c3n2CCCNC3CCC1 (configuration not stated)	27*	-2	16	10	6	-5	13	0
C=CCOc1cccc(C2C(C(=O)c3ccco3)=C(O)C(=O)N2Cc2cccnc2)c1 (configuration not stated)	-7	-2	nt	2	-7	-11	nt	nt
Nc1nsc2ccccc12	45*	2	4	0	-2	6	57*	64*
COc1cc(OC)cc(C(=O)NC2CC(C)(C)NC(C)(C)C2)c1	2	-1	nt	1	-4	-9	nt	nt
NC(=S)NNC(=O)COc1ccccc1O	-5	-6	nt	-1	8	-3	nt	nt
CCC(=O)Nc1cccc(C(=O)/C=C/c2ccccc2)c1	68*	2	5	3	7	8	75*	53*
COc1cc(C2CC=C(C(=O)O)C(c3ccccc3F)N2S(=O)(=O)c2ccc(C)cc2)cc(OC)c1OC (configuration not stated)	nt	-3	nt	24	nt	nt	nt	nt
O=C(CCc1ccccc1)Nc1cccnc1Cl	-1	-1	nt	-4	2	-8	nt	nt
CC1(C(=O)Nc2cccc3cccnc23)CCN1Cc1ccc(-c2ccccc2)o1 (configuration not stated)	61*	19	nt	17	nt	-13	47*	73*
CC1=CC(C)(C)Nc2ccc(OC(=O)CN3C(=O)c4cccc5cccc(c45)C3=O)cc21	32*	11	2	19	4	6	71*	8
Fc1ccccc1OCCCN1CCOCC1	-2	4	1	-2	0	-3	nt	nt
Cc1ccc(NC(=O)C2CCN(S(=O)(=O)c3ccc4c(c3)CCCC(=O)N4)CC2)cc1N(C)C	-2	3	nt	8	3	-6	nt	nt
CC1CCN(CCc2nc3cc(NC(=O)COc4ccc(Cl)cc4)ccc3n2C)CC1	23*	0	nt	-8	8	5	8	4
Cc1cc(C)c(NC(=O)CN2CCN3CCCC3C2)c(C)c1 (configuration not stated)	32*!	1	-8	-1	6	8	33*	1
Cc1nnnn1/C(=C\c1ccccc1)C(=O)OCC(=O)Nc1ccc(Cl)cc1F	68*	-3	nt	-2	7	14	92*	85*
COCCCNC(=O)c1ccc(S(=O)(=O)c2ccc(Cl)cc2)c(NC(C)=O)c1	6	0	nt	3	-1	-3	nt	nt
CN(C)CCCN(C(=O)CCSc1ccccc1)c1nc2cc3c(cc2s1)OCO3	27*	5	-8	4	-7	6	15	19*
O=c1[nH]c(C2CCN(S(=O)(=O)c3ccc(S(=O)(=O)NC4CC4)cc3)CC2)nc2c1nnn2Cc1ccc(F)cc1	28*	4	nt	9	1	-3	48*	3
O=c1[nH]c(C2CCN(S(=O)(=O)c3ccc(F)cc3)CC2)nc2c1nnn2Cc1ccc2c(c1)OCCO2	29*	10	nt	13	-10	1	35*	8
Cc1ccc(Cl)cc1-n1c(=O)cc(N2CCN(C(=O)c3ccco3)CC2)[nH]c1=O	23*	1	-2	4	-4	-7	5	4
O=C1CC(c2ccc(Cl)cc2)Oc2ccc(Cl)cc21 (configuration not stated)	23*	0	nt	4	-8	-2	62*	33*
SMILES	ABHD5 PLIN5 PPI	PRMT1 FP inh	TLR4-MyD88 BLA	rCAG binder	TLR9-MyD88 inh	NOD2-RIPK2 inh	ABHD5-PLIN5 conf	HNF4 counter
O=C(/C=C/c1ccccc1)N1CCOCC1	3	-1	nt	1	13	-15	nt	nt
O=C(N/N=C/c1ccccc1Cl)c1[nH]c2ccc(Br)cc2c1-c1ccccc1	-11	1	15	2	-3	15	nt	nt
CCOC(=O)c1c(NC(=S)Nc2ccccc2)sc2c1CCCCC2	-9	nt	4	nt	3	-5	nt	nt
COc1ccc(CN(CCN2CCOCC2)C(=O)c2ccc(F)cc2Cl)cc1OC	nt	6	nt	5	nt	nt	nt	nt
Cc1cccc(C=CC(=O)c2ccccc2)c1	27*	2	nt	5	8	-6	57*	44*
CC(O)CNCCCOc1ccc(Cl)cc1C(C)(C)C (configuration not stated)	29*	1	-1	2	-12	-10	11	6
Nc1ccc(S(=O)C(F)(F)F)cc1 (configuration not stated)	2	0	9	-2	7	-6	nt	nt
Oc1ccccc1N1CCN(c2ccc3ccccc3n2)CC1	-4	0	nt	6	-3	-3	nt	nt
COc1ccc(C(=O)NC(C)c2ccc(-n3ccnc3)cc2)cc1S(=O)(=O)N1CCOCC1 (configuration not stated)	12	2	nt	-3	-5	-1	nt	nt
CCC(C)n1c(-c2cccc(S(=O)(=O)N(CC)CC)c2)n[nH]c1=S (configuration not stated)	-4	0	9	2	3	8	nt	nt
COc1ccccc1NC(=O)Nc1nc(C(N)Cc2ccc(Cl)cc2)cs1 (configuration not stated)	-8	-2	nt	16	nt	7	nt	nt
CCOC(=O)Nc1ccc(C(=O)/C=C/c2ccccc2)cc1	42*	-3	nt	4	-3	2	60*	44*
